According to PubChem BioAssay AID1159580 (chemical genetic matrix, 2015):
“And” between values parts separate entries of the source, which are not always exact repeats. Identical values can stand only once. Screen size: about 5,500 compounds; about 2,000 (36%) were called active. Inconclusive results (about 18%) are left out. Cut-off read from the data, not from the text of the source: active = normalized growth mostly below about 0.91 (no sharp cut-off); inconclusive = no clear call, values can overlap the other calls; inactive = mostly above about 0.92. The list shows a part of the results.

Experiment: chemical genetic growth profiling, strain panel (AID 1159580);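 note: tested at 20 µM; growth read once vehicle control cultures reached saturation at 30 °C; 1 = growth at the plate median or of vehicle wells; lower values mean less growth of the strain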
Conditions: S. cerevisiae deletion strains, growth OD

Measured: normalized growth

Cn1nnnc1SCC1=C(C(=O)O)N2C(=O)C(NC(=O)C(O)c3ccccc3)C2SC1 (configuration not stated)
inactive: locus YAL013W, strain DEP1, hits give low values 1.02 | locus YAL021C, strain ccr4, hits give low values 0.97 | locus YAL026C, strain drs2, hits give low values 0.972 | locus YAL030W, strain snc1, hits give low values 0.983 | locus YBL061C, strain skt5, hits give low values 0.97 | locus YBR009C, strain hhf1, hits give low values 0.988 | locus YBR021W, strain FUR4, hits give low values 1.01 | locus YBR023C, strain chs3, hits give low values 0.964 | locus YBR171W, strain sec66, hits give low values 0.945 | locus YBR229C, strain ROT2, hits give low values 1.01 | locus YBR231C, strain swc5, hits give low values 0.991 | locus YBR279W, strain paf1, hits give low values 0.977 | locus YCL011C, strain gbp2, hits give low values 0.971 | locus YCL016C, strain dcc1, hits give low values 0.967 | locus YCL029C, strain bik1, hits give low values 0.996 | locus YCL061C, strain MRC1, hits give low values 0.968 | locus YCL069W, strain vba3, hits give low values 0.973 | locus YCR088W, strain abp1, hits give low values 0.975 | locus YDL005C, strain med2, hits give low values 0.972 | locus YDL035C, strain GPR1, hits give low values 1.03 | locus YDL040C, strain nat1, hits give low values 0.984 | locus YDL074C, strain BRE1, hits give low values 1.05 | locus YDL101C, strain DUN1, hits give low values 1.02 | locus YDL134C, strain PPH21, hits give low values 1.02 | locus YDL185W, strain tfp1, hits give low values 1 | locus YDL192W, strain arf1, hits give low values 1 | locus YDR001C, strain nth1, hits give low values 0.979 | locus YDR069C, strain doa4, hits give low values 0.978 | locus YDR101C, strain arx1, hits give low values 0.99 | locus YDR137W, strain rgp1, hits give low values 0.943 | locus YDR150W, strain NUM1, hits give low values 1.03 | locus YDR159W, strain sac3, hits give low values 0.985 | locus YDR162C, strain NBP2, hits give low values 1.06 | locus YDR195W, strain ref2 0.969 | locus YDR297W, strain sur2, hits give low values 0.983 | locus YDR318W, strain mcm21, hits give low values 0.996 | locus YDR334W, strain swr1, hits give low values 0.964 | locus YDR335W, strain msn5, hits give low values 0.978 | locus YDR388W, hits give low values 0.991 | locus YDR392W, strain spt3, hits give low values 0.873 | locus YDR502C, strain sam2, hits give low values 1.01 | locus YEL003W, strain gim4, hits give low values 0.995 | locus YEL037C, strain rad23, hits give low values 0.972 | locus YEL061C, strain CIN8 (second series), hits give low values 0.978 | locus YEL061C, strain CIN8, hits give low values 1.01 | locus YER015W, strain faa2, hits give low values 0.99 | locus YER016W, strain bim1, hits give low values 0.995 | locus YER110C, hits give low values 0.997 | locus YER111C, strain swi4, hits give low values 0.96 | locus YER155C, strain BEM2 (second series), hits give low values 0.973 | locus YER155C, strain BEM2, hits give low values 1.02 | locus YER167W, strain BCK2, hits give low values 1.02 | locus YFR010W, strain ubp6, hits give low values 0.974 | locus YGL078C, strain dbp3, hits give low values 1 | locus YGL086W, strain mad1, hits give low values 1 | locus YGL167C, strain pmr1, hits give low values 0.967 | locus YGL173C, strain kem1, hits give low values 0.97 | locus YGL227W, strain vid30, hits give low values 0.984 | locus YGL240W, strain doc1, hits give low values 0.992 | locus YGL248W, strain PDE1, hits give low values 1.02 | locus YGL253W, strain hxk2, hits give low values 0.98 | locus YGR078C, strain PAC10, hits give low values 1.05 | locus YGR135W, strain pre9, hits give low values 1.01 | locus YGR229C, strain SMI1, hits give low values 1.03 | locus YGR252W, strain gcn5, hits give low values 0.972 | locus YHR013C, strain ard1, hits give low values 0.952 | locus YHR027C, strain rpn1, hits give low values 0.968 | locus YHR030C, strain SLT2, hits give low values 1.01 and 0.991 | locus YHR079C, strain IRE1 (second series), hits give low values 1 | locus YHR079C, strain IRE1, hits give low values 0.984 | locus YHR094C, strain hxt1, hits give low values 1 | locus YHR129C, strain ARP1, hits give low values 1.01 | locus YHR142W, strain chs7, hits give low values 0.951 | locus YHR200W, strain rpn10, hits give low values 1.01 | locus YIL066C, strain RNR3, hits give low values 1.02 | locus YIL073C, strain SPO22, hits give low values 1.03 | locus YIL125W, strain kgd1, hits give low values 1.01 | locus YIR030C, strain dcg1, hits give low values 1 | locus YJL092W, strain hpr5, hits give low values 0.976 | locus YJL095W, strain BCK1 (second series), hits give low values 0.987 | locus YJL095W, strain BCK1, hits give low values 1.02 and 0.987 | locus YJL115W, strain asf1, hits give low values 0.958 | locus YJL129C, strain trk1, hits give low values 0.973 | locus YJL134W, strain LCB3, hits give low values 1.01 | locus YJL154C, strain vps35, hits give low values 0.982 | locus YJL164C, strain tpk1, hits give low values 0.954 | locus YJL166W, strain qcr8, hits give low values 0.968 | locus YJL168C, strain set2, hits give low values 0.995 | locus YJL187C, strain SWE1 (second series), hits give low values 1.02 | locus YJL187C, strain SWE1, hits give low values 0.974 | locus YJR043C, strain POL32, hits give low values 1.02 | locus YJR066W, strain TOR1, hits give low values 0.938
